From PubChem BioAssay AID1159580 (chemical genetic matrix, 2015)
Several values for one entry are separate records, joined by “and”; a condition that tells them apart may be missing. Identical values can stand only once. The campaign covered roughly 5,500 compounds. About 2,000 (36%) were called active. Roughly 18% stayed inconclusive and do not appear here. Rule as the data show it: active = normalized growth mostly below about 0.91 (no sharp cut-off); inconclusive = no clear call, values can overlap the other calls; inactive = mostly above about 0.92. The list shows a part of the results.

Test: chemical genetic growth profiling, strain panel (AID 1159580);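 also: tested at 20 µM; growth read once vehicle control cultures reached saturation at 30 °C; 1 = growth at the plate median or of vehicle wells; lower values mean less growth of the strain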
Details: S. cerevisiae deletion strains, growth OD

Measured: normalized growth

CC(=O)Oc1ccc2c(c1OC(C)=O)OCC1(O)Cc3c(cc(OC(C)=O)c(OC(C)=O)c3OC(C)=O)C21 (configuration not stated)
inactive: locus YAL013W, strain DEP1, hits give low values 1.02 | locus YAL021C, strain ccr4, hits give low values 0.948 | locus YAL026C, strain drs2, hits give low values 1.03 | locus YAL030W, strain snc1, hits give low values 1.01 | locus YBL061C, strain skt5, hits give low values 1.01 | locus YBR009C, strain hhf1, hits give low values 1.01 | locus YBR021W, strain FUR4, hits give low values 1.02 | locus YBR023C, strain chs3, hits give low values 0.988 | locus YBR171W, strain sec66, hits give low values 1.02 | locus YBR229C, strain ROT2, hits give low values 1.01 | locus YBR231C, strain swc5, hits give low values 0.975 | locus YBR279W, strain paf1, hits give low values 0.99 | locus YCL011C, strain gbp2, hits give low values 0.997 | locus YCL016C, strain dcc1, hits give low values 0.982 | locus YCL029C, strain bik1, hits give low values 0.978 | locus YCL061C, strain MRC1, hits give low values 1 | locus YCL069W, strain vba3, hits give low values 1.03 | locus YCR088W, strain abp1, hits give low values 1.02 | locus YDL005C, strain med2, hits give low values 1.01 | locus YDL035C, strain GPR1, hits give low values 1.01 | locus YDL040C, strain nat1, hits give low values 1.01 | locus YDL074C, strain BRE1, hits give low values 0.973 | locus YDL101C, strain DUN1, hits give low values 0.943 | locus YDL134C, strain PPH21, hits give low values 0.997 | locus YDL185W, strain tfp1, hits give low values 0.955 | locus YDL192W, strain arf1, hits give low values 1.01 | locus YDR001C, strain nth1, hits give low values 1.02 | locus YDR069C, strain doa4, hits give low values 0.969 | locus YDR101C, strain arx1, hits give low values 1.04 | locus YDR137W, strain rgp1, hits give low values 1 | locus YDR159W, strain sac3, hits give low values 1.06 | locus YDR162C, strain NBP2, hits give low values 0.948 | locus YDR195W, strain ref2 1.01 | locus YDR297W, strain sur2, hits give low values 1 | locus YDR318W, strain mcm21, hits give low values 1.02 | locus YDR334W, strain swr1, hits give low values 1.02 | locus YDR335W, strain msn5, hits give low values 0.998 | locus YDR388W, hits give low values 0.996 | locus YDR392W, strain spt3, hits give low values 0.923 | locus YDR502C, strain sam2, hits give low values 1 | locus YEL003W, strain gim4, hits give low values 1 | locus YEL037C, strain rad23, hits give low values 1.01 | locus YEL061C, strain CIN8 (second series), hits give low values 1.01 | locus YER015W, strain faa2, hits give low values 0.974 | locus YER016W, strain bim1, hits give low values 1.02 | locus YER110C, hits give low values 0.991 | locus YER111C, strain swi4, hits give low values 0.999 | locus YER155C, strain BEM2 (second series), hits give low values 1.02 | locus YER155C, strain BEM2, hits give low values 1.02 | locus YER167W, strain BCK2, hits give low values 1.01 | locus YFR010W, strain ubp6, hits give low values 1.02 | locus YGL078C, strain dbp3, hits give low values 0.983 | locus YGL086W, strain mad1, hits give low values 0.986 | locus YGL167C, strain pmr1, hits give low values 0.995 | locus YGL173C, strain kem1, hits give low values 1.02 | locus YGL227W, strain vid30, hits give low values 1.02 | locus YGL240W, strain doc1, hits give low values 1.07 | locus YGL248W, strain PDE1, hits give low values 0.965 | locus YGL253W, strain hxk2, hits give low values 1.04 | locus YGR135W, strain pre9, hits give low values 0.949 | locus YGR229C, strain SMI1, hits give low values 1.07 | locus YGR252W, strain gcn5, hits give low values 1.11 | locus YHR013C, strain ard1, hits give low values 0.981 | locus YHR027C, strain rpn1, hits give low values 1 | locus YHR030C, strain SLT2, hits give low values 1.01 and 1.06 | locus YHR079C, strain IRE1 (second series), hits give low values 0.987 | locus YHR079C, strain IRE1, hits give low values 1.08 | locus YHR094C, strain hxt1, hits give low values 1 | locus YHR129C, strain ARP1, hits give low values 1.01 | locus YHR142W, strain chs7, hits give low values 1 | locus YHR200W, strain rpn10, hits give low values 0.983 | locus YIL066C, strain RNR3, hits give low values 0.97 | locus YIL073C, strain SPO22, hits give low values 0.794 | locus YIL125W, strain kgd1, hits give low values 0.993 | locus YIR030C, strain dcg1, hits give low values 0.986 | locus YJL092W, strain hpr5, hits give low values 1.01 | locus YJL095W, strain BCK1 (second series), hits give low values 1 | locus YJL095W, strain BCK1, hits give low values 0.947 and 1.06 | locus YJL115W, strain asf1, hits give low values 1.01 | locus YJL129C, strain trk1, hits give low values 1.03 | locus YJL134W, strain LCB3, hits give low values 1 | locus YJL154C, strain vps35, hits give low values 1.01 | locus YJL164C, strain tpk1, hits give low values 0.98 | locus YJL166W, strain qcr8, hits give low values 1.01 | locus YJL168C, strain set2, hits give low values 0.997 | locus YJL187C, strain SWE1 (second series), hits give low values 0.873 | locus YJL187C, strain SWE1, hits give low values 0.988 | locus YJR066W, strain TOR1, hits give low values 1.04 | locus YKL009W, strain mrt4, hits give low values 0.973 | locus YKL068W, hits give low values 0.994 | locus YKL085W, strain MDH1 (second series), hits give low values 0.976 | locus YKL085W, strain MDH1, hits give low values 0.976 | locus YKL160W, strain elf1, hits give low values 0.983 | locus YKL190W, strain CNB1, hits give low values 0.987 | locus YKR001C, strain vps1, hits give low values 1.04 | locus YKR026C, strain gcn3, hits give low values 1.02 | locus YKR091W, strain srl3, hits give low values 1.01 | locus YLL001W, strain dnm1, hits give low values 0.978 | locus YLL026W, hits give low values 1.01 | locus YLL041C, strain sdh2, hits give low values 1.02 | locus YLR027C, strain aat2, hits give low values 1.01 | locus YLR039C, strain RIC1, hits give low values 1.06 | locus YLR058C, strain SHM2, hits give low values 0.898 | locus YLR102C, strain apc9, hits give low values 0.981 | locus YLR113W, strain HOG1, hits give low values 1.04 | locus YLR221C, strain rsa3, hits give low values 1.03 | locus YLR258W, strain gsy2, hits give low values 1 | locus YLR262C, strain YPT6 (second series), hits give low values 1 | locus YLR268W, strain sec22, hits give low values 1.01 | locus YLR320W, strain mms22, hits give low values 1.03 | locus YLR330W, strain CHS5, hits give low values 1.02 | locus YLR342W, strain FKS1, hits give low values 1 | locus YLR357W, strain rsc2, hits give low values 1 | locus YLR370C, strain arc18, hits give low values 1.01 | locus YLR371W, strain rom2, hits give low values 0.997 | locus YLR384C, strain iki3, hits give low values 1.01 | locus YLR418C, strain cdc73, hits give low values 1.02 | locus YML016C, strain PPZ1, hits give low values 0.972 | locus YML032C, strain rad52, hits give low values 1 | locus YML120C, strain ndi1, hits give low values 0.983 | locus YML124C, strain tub3, hits give low values 0.988 | locus YMR058W, strain fet3, hits give low values 1.02 | locus YMR078C, strain ctf18, hits give low values 0.994 | locus YMR125W, strain sto1, hits give low values 0.989 | locus YMR129W, hits give low values 1.01 | locus YMR205C, strain PFK2, hits give low values 0.974 | locus YMR223W, strain ubp8, hits give low values 0.995 | locus YMR231W, strain pep5, hits give low values 1.01 | locus YMR263W, strain SAP30, hits give low values 1.01 | locus YMR307W, strain GAS1, hits give low values 1.06 | locus YNL067W, strain RPL9B, hits give low values 1.02 | locus YNL071W, strain lat1, hits give low values 1 | locus YNL183C, strain NPR1, hits give low values 1.03 | locus YNL209W, strain ssb2, hits give low values 0.973 | locus YNL233W, strain BNI4, hits give low values 1 | locus YNL248C, strain rpa49, hits give low values 1.04 | locus YNL250W, strain rad50, hits give low values 0.925 | locus YNL271C, strain bni1, hits give low values 0.976 | locus YNL298W, strain CLA4, hits give low values 1.01 | locus YNL307C, strain MCK1, hits give low values 0.998 | locus YNL322C, strain KRE1 (second series), hits give low values 1 | locus YNR049C, strain mso1, hits give low values 1.03 | locus YNR052C, strain pop2, hits give low values 0.988 | locus YOL006C, strain TOP1, hits give low values 0.743 | locus YOL012C, strain htz1 0.406 | locus YOL147C, strain pex11, hits give low values 0.999 | locus YOR001W, strain rrp6, hits give low values 1.06 | locus YOR061W, strain CKA2, hits give low values 0.981 | locus YOR069W, strain VPS5, hits give low values 1 | locus YOR070C, strain gyp1, hits give low values 1.01 | locus YOR080W, strain dia2, hits give low values 1 | locus YOR083W, strain WHI5, hits give low values 0.984 | locus YOR106W, strain vam3, hits give low values 0.955 | locus YOR136W, strain idh2, hits give low values 1.02 | locus YOR144C, strain elg1, hits give low values 1 | locus YOR184W, strain ser1, hits give low values 1.1 | locus YOR231W, strain MKK1, hits give low values 1.08 | locus YOR265W, strain rbl2, hits give low values 1.03 | locus YOR270C, strain vph1, hits give low values 1.07 | locus YOR290C, strain snf2, hits give low values 0.988 | locus YOR316C, strain cot1, hits give low values 0.987 | locus YPL051W, strain arl3, hits give low values 0.969 | locus YPL078C, strain atp4, hits give low values 0.991 | locus YPL106C, strain sse1, hits give low values 0.949 | locus YPL240C, strain hsp82, hits give low values 1.01 | locus YPL241C, strain CIN2, hits give low values 0.996 | locus YPL256C, strain CLN2, hits give low values 1.05 | locus YPR119W, strain clb2, hits give low values 0.996 | locus YPR141C, strain kar3, hits give low values 0.989 | locus YPR163C, strain tif3, hits give low values 1.01 | locus YPR167C, strain met16, hits give low values 1.01 | strain wtn01, hits give low values 0.992
